In the library only some 4.8% were active in any assay of this set; here they are far more common.
hgDAF-12 ag = agonists of H. glycines DAF-12 nuclear receptor; HEK293 GAL4-hgDAF12 UAS-luciferase reporter, agonist luminescence; normalized to butyrate control; activation, % at 6.8 µM; 370,000 tested, 1.8% active;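 active = activation above a cutoff set at the mean of all screened compounds plus 3 SD, cut at about 10% in these data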;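 note: 0% = DMSO wells and 100% = sodium butyrate wells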
ssDAF12 agonist = activates DAF-12 receptor from parasite S. stercoralis; HEK293 ssDAF-12/GRIP1 lit1-tk-luc reporter, luminescence; % of 3 µM dafachronic acid response; activation, % at 6.8 µM; 370,000 tested, 1% active; AID 652126;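 active = activation above the mean over all tested compounds plus 3 SD, cut at about 0.9% in these data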;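 note: 0% = DMSO-only wells and 100% = 3 µM delta7-dafachronic acid wells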
SMARCA2 act = increases SMARCA2 function in MMTV reporter cells; MG213 cells, MMTV-luciferase reporter, dexamethasone, overnight; AID 652017; 370,000 tested, 1% active; activation, % at 9.1 µM; in the data active = activation above about 7.8%;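 note: 0% = vehicle wells and 100% = reference activator wells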
DAX1 inh-1 = inhibitors of human orphan nuclear receptor DAX1 (NR0B1). inhibition, % at 6.75 µM. AID 504766. 340,000 tested, 0.99% active. P51843. HEK293 Gal4-DAX1 luciferase reporter, luminescence;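 active = inhibition above the mean over all tested compounds plus 3 SD, cut at about 4.2% in these data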;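 note: 0% = DAX1-transfected cells with DMSO and 100% = empty-vector control cells with DMSO; inhibition shows as a rise in luminescence from relieved DAX1 repression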
Target sequence (P51843 207-470 limits assumed): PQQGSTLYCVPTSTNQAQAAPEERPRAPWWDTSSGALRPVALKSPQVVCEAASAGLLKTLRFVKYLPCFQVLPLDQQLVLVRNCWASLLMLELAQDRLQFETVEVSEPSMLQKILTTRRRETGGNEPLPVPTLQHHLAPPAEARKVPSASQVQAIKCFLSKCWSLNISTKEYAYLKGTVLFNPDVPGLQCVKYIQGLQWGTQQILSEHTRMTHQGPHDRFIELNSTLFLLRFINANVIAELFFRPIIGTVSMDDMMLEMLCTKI
hcDAF-12 act = activators of H. contortus DAF-12 nuclear receptor; HEK293 hcDAF-12 lit1-tk-luc reporter, luminescence; 0% DMSO, 100% Δ7-dafachronic acid; activation, % at 6.8 µM; 370,000 tested, 1.4% active;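 active = activation above the mean of all tested compounds plus 3 SD, cut at about 5.5% in these data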;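 note: 100% = response to 3 µM Δ7-dafachronic acid high control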
DAX1 inh-2 = blocks DAX1 repression of SF-1 activated StAR promoter; 370,000 tested, 1.1% active; inhibition, % at 6.8 µM; AID 652010; HEK293T StAR-luciferase reporter, SF-1/DAX-1 repression relief;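 active = inhibition above the mean over all tested compounds plus 3 SD, cut at about 3.6% in these data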;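 note: 0% = DAX-1 cells with DMSO and 100% = cells lacking DAX-1 with DMSO; higher inhibition means more luminescence from relief of DAX-1 repression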
DAX1 inh confirm = confirmation of human DAX1 (NR0B1) inhibitors; shares compounds with DAX1 inh-2; HEK293T StAR-promoter luciferase reporter, SF-1/DAX-1 repression; inhibition, % at 6.8 µM; 2,400 tested, 87% active; AID 652134;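 active = inhibition above the average of every tested compound plus 3 SD, cut at about 3.8% in these data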;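 note: 0% = DAX-1 cells with DMSO and 100% = no DAX-1 control cells with DMSO; active compounds raise luminescence by relieving repression of the StAR reporter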
SF1 AF2mut Luc = counter-screen for DAX1 inhibitors: nonselective inhibitors with SF-1 AF2 mutant; inhibition, % at 6.8 µM; 2,400 tested, 78% active; shares compounds with DAX1 inh-2; HEK293 StAR-luciferase, luminescence;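 active = inhibition above the mean of all tested compounds plus 3 SD, cut at about 3% in these data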;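 note: 0% = DAX-1 transfected cells with DMSO and 100% = cells without DAX-1 with DMSO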
SMARCA2 act conf = confirmation of SMARCA2 (BRM) function activators; shares compounds with SMARCA2 act; MG213 cells, MMTV-luciferase with dexamethasone, luminescence, overnight; MG213 cells expressing E1A, Rb sequestered; DMSO wells 0%, reference activator 100%; activation, % at 9.1 µM; 3,500 tested, 30% active;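 active = activation above its plate's cutoff, the mean activation of tested wells plus 3 SD, cut at about 7.9% in these data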
GAL4-VP16 Luc = activates GAL4-VP16 luciferase, flagging SMARCA2 activator hits | HEK293 GAL4-VP16 pG5luc reporter, luciferase luminescence; scaled: DMSO wells 0%, SAHA wells 100% | shares compounds with SMARCA2 act | 3,500 tested, 41% active | activation, % at 9.1 µM;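 active = activation above the solvent-only control well mean plus 3 SD, averaged across control plates, cut at about 5.2% in these data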
LXRb hcDAF ctr = LXR-beta agonism as hcDAF-12 counter-screen; shares compounds with hcDAF-12 act; HEK293 Gal4-LXR tk-luc reporter, luminescence, 24 h; normalized: DMSO 0%, positive control 100%; activation, % at 6.8 µM; 3,400 tested, under 10 active; AID 743027;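 active = mean percent activation of the reporter above a cutoff set as the average over tested compounds plus their standard deviation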
hcDAF12 conf = hcDAF-12 agonism, confirmation assay | AID 743032 | shares compounds with hcDAF-12 act | activation, % at 6.8 µM | HEK293 hcDAF-12 lit1-tk-luc reporter, luminescence; % of Δ7-dafachronic acid response | 3,400 tested, 61% active;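 active = mean activation across triplicate tests above the threshold derived from the earlier primary screen, cut at about 5.5% in these data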;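 note: 0% = DMSO only wells and 100% = 3 µM Δ7-dafachronic acid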
hgDAF12 conf = confirmation of H. glycines DAF-12 agonists | AID 743050 | activation, % at 6.8 µM | shares compounds with hgDAF-12 ag | 3,300 tested, 80% active | HEK293 GAL4-hgDAF12 luciferase reporter, agonist mode; percent of butyrate response;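 active = mean activation over triplicate wells above the hit cutoff derived from the earlier primary screen, cut at about 11% in these data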;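 note: 0% = DMSO low control and 100% = 2 mM sodium butyrate high control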
LXR ag 2 = activates human LXR-beta, counter-screen for DAF-12 agonists. shares compounds with hgDAF-12 ag. HEK293 Gal4-LXR luciferase reporter, 24 h. activation, % at 6.8 µM. 3,300 tested, under 10 active. AID 743051;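 active = mean activation of the triplicate above a set limit carried over from the primary screen, none filed active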
Numbers without * were called inactive; / = not tested or not shown.

SMILES | hgDAF-12 ag | ssDAF12 agonist | SMARCA2 act | DAX1 inh-1 | hcDAF-12 act | DAX1 inh-2 | DAX1 inh confirm | SF1 AF2mut Luc | hgDAF12 conf | LXR ag 2 | others
C/C(=N\NC(=O)c1ccc(NS(=O)(=O)c2cccs2)cc1)c1cccs1 | 0 | -1 | -4 | 0 | 0 | 0 | / | / | / | /
CSc1ccc(/C=N/Nc2ccc(Cl)c(C(=O)O)c2)cc1 | 14* | 0 | 7.9* | 1 | 5 | 6.7* | 17* | 5.9* | 29* | 1
O=C(O)c1cnn2c(C(F)F)cc(C(F)F)nc12 | -1 | -1 | -3 | 1 | 1 | 1 | / | / | / | /
CC(/C=N/Nc1nc2ccccc2[nH]1)=C\c1ccccc1 | 21* | 1.5* | 7 | 2 | 8.8* | 6.9* | 18* | 7.0* | 23* | 1 | LXRb hcDAF ctr=2;hcDAF12 conf=6.6*
O=C1NC[C@H](c2ccccc2)N(CCc2cc(C(F)(F)F)cc(C(F)(F)F)c2)C1=O | -1 | -2 | 0 | 1 | -2 | -1 | / | / | / | /
Cc1ccc(-c2nc3ccc(C)cn3c2Cc2ccccn2)cc1 | 14* | 0 | 1 | / | 3 | 5.8* | 10* | 4.5* | 5 | 1
Cc1cccn2cc(-c3ccc(Cl)cc3)nc12 | 16* | 2.6* | 0 | 1 | 18* | 9.3* | 11* | 4.0* | 18* | 1 | LXRb hcDAF ctr=1;hcDAF12 conf=18*
CN(Cc1nccs1)C(=O)c1ccc(OC2CCN(Cc3ccccn3)CC2)cc1 | 0 | -1 | -1 | -1 | -1 | -2 | / | / | / | /
Cc1nn(-c2ccccc2)c(Cl)c1/C=N/Nc1nc2ccccc2[nH]1 | 24* | 1.4* | 7.9* | 2 | 9.5* | 4.8* | 18* | 6.3* | 22* | 1 | LXRb hcDAF ctr=2;hcDAF12 conf=7.8*
CCCc1cc(C(=O)Nc2ccc(C)cc2)no1 | 17* | 1 | 12* | 1 | 6.2* | 5.2* | 8.7* | 7.3* | 13* | 1 | SMARCA2 act conf=7;GAL4-VP16 Luc=6.9*
O=C(CSc1nnc(-c2cccnc2)o1)Nc1ccccc1F | 14* | 0 | 2 | 1 | 3 | 8.4* | 11* | 4.4* | 12* | 1
COc1ccccc1/C=C/C(=O)Nc1ccc2c(c1)CCC2 | 16* | 1.4* | 8.9* | 3 | 6.7* | 5.2* | 7.7* | 7.5* | 19* | 1 | SMARCA2 act conf=6;GAL4-VP16 Luc=14*;LXRb hcDAF ctr=1;hcDAF12 conf=6.6*
CC(C)CNC(=O)C(=O)NCCCN1CCOCC1 | -3 | -2 | 0 | 0 | 1 | -1 | / | / | / | /

High-throughput results as filed in PubChem BioAssay.
